Most compounds without a hit are left out; they make up all but 21% or so of the library.
Pf growth 48h – inhibits P. falciparum growth in the first generation, 48 h. P. falciparum luciferase growth in erythrocytes, 48 h. Potency, µM (highest dose often 28.7 µM), for inactives: top-dose activity change, negative = inhibition, usual class: inhibitors. 310,000 tested, 5.9% active. AID 504832; further: potency means the concentration at half of the fitted maximal effect; on the % scale 0 is the no-effect control and ±100 the full control effect
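Luminescence readout; reporter = integrated firefly luciferase in P. falciparum. RBC culture at 2% hematocrit, 0.1% parasitemia final, 37 C/5% CO2; decreased signal taken as growth inhibition.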
Pf growth 96h – P. falciparum growth inhibition at 96 hours; P. falciparum luciferase reporter growth, 96 h; Potency, µM (highest dose often 28.7 µM), without a hit: at the highest dose activity change, negative = inhibition, most hits filed as inhibitors; 320,000 tested, 6.9% active; AID 504834; further: potency means the concentration at half of the fitted maximal effect; on the % scale 0 is the no-effect control and ±100 the full control effect
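Delayed-death screen, second-generation endpoint: infected erythrocytes, 2% hematocrit, 0.05% parasitemia final; 96 hours at 37 C, 5% CO2; luciferase detection reagent; luminescence decrease equals reduced growth.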
HCV inhibitor – HCV inhibition | Huh7.5.1 HCVcc-Cre infection, luciferase reporter, 44 h | Potency, µM (series often up to 41.8 µM), for the others: at the highest dose activity change, negative = inhibition, usual class: inhibitors | 340,000 tested, 3.4% active; further: potency means the concentration at half of the fitted maximal effect; on the % scale 0 is the no-effect control and ±100 the full control effect
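Reporter virus HCVcc-Cre (~0.5 moi) infects cells exposed to compound; seeding density 1,000 cells/well with 4 h settling beforehand. Luminescence, 15 sec read, taken 44 h post-infection following a 15 min RT substrate incubation.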
Cycloheximide cs – counter-screen for Shiga toxin inhibitors: cycloheximide protein synthesis inhibition; cell reporter, cycloheximide protein synthesis inhibition counterscreen; max response, %; 300,000 tested, 12% active; in the data active means max response mostly above about 13%, no sharp cut-off; inactive means mostly below about 14%; further: read at 38.3 µM for the half of the compounds with a filed dose; 0% is about no effect
AMA1-RON2 inh – AMA1-RON2 (P. falciparum) interaction inhibition; Potency, µM (doses to about 58.2 µM), inactives show at the highest dose activity change, negative = inhibition, usual class: inhibitors; AID 720542; AlphaScreen AMA1-biotinylated RON2 peptide binding; 360,000 tested, 0.2% active;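 further: potency means the concentration at half of the fitted maximal effect; 0% = vehicle wells and -100% = peptide control; nearly all actives have a fitted effect of over 45% in size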
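AMA1 (3D7) with his tag at 25 nM final met compounds first, then biotinylated RON2 peptide at 25 nM; detection used donor plus acceptor beads, 10 µg/mL apiece, read by AlphaScreen after 30 min at room temperature.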
Shiga toxin inh – Shiga toxin inhibition; Vero cells, Shiga toxin protein synthesis inhibition reporter; inhibition, % at 38.7 µM; 290,000 tested, 9.2% active; AID 2315; in the data active means inhibition mostly above about 28%, no sharp cut-off; inactive means mostly below about 43%; further: 0% is about no effect
Numbers without * were called inactive; ? = inconclusive; nt = not tested or not shown; + = active, no number; [ ] = another dose, or the depositor's remark. Unless noted, the call rests on the fitted dose curve; in most records, active means well fitted curve in the direction sought with a large enough effect; inconclusive means small, poorly fitted or top-dose-only effect, or another doubt; inactive means no such curve, though single readings can be large; an effect the other way counts as inactive or inconclusive.

SMILES | Pf growth 48h | Pf growth 96h | HCV inhibitor | Cycloheximide cs | AMA1-RON2 inh | Shiga toxin inh
CN1CCN(c2oc(-c3ccccc3)nc2S(=O)(=O)c2ccc(Br)cc2)CC1 | ? | 44.3% | -11.8% | -2.0 | -26.8% | 15.2
COc1cc(C(C)=NNC(=O)c2ccncc2)ccc1O | nt | nt | -1.2% | nt | -6.3% | nt
CCOC(=O)Cc1csc(NC(=O)CC)n1 | 34.7% | 215.1% | 12.0% | 1.5 | -2.1% | 19.3
Cc1nc(Nc2ccc(Cl)cc2)c2nnn(Cc3ccccc3)c2n1 | ? | -15.2% | 31.6µM* | -3.7 | -6.0% | 29.7
CCN(CC)CCCN(C(=O)c1cccc(C)c1)c1nc(-c2ccc(OC)cc2)cs1 | ? | 4.15µM* | 4.1% | -8.8 | -6.2% | nt
COc1ccc(C2=CC(c3sccc3C)n3nnnc3N2)cc1 (configuration not stated) | 158.9% | 52.4% | ? | 40.0* | 60.5% | 109.3*
CCCOC(=O)C1=C(C)NC(=O)NC1c1cc2c(cc1Br)OCO2 (configuration not stated) | ? | 9.7% | 3.1% | -1.3 | -2.3% | -6.8
COc1ccc(C(=O)Nc2c(N)nc(SCC(=O)Nc3ccc(NC(C)=O)cc3)[nH]c2=O)cc1 | 10.4µM* | 2.62µM* | -6.5% | -2.4 | -6.9% | 11.7
CC(C)Oc1ncnc2c1[nH]c1ccccc12 | ? | ? | ? | 30.3* | -6.0% | 38.7*
CCOc1ccc(S(=O)(=O)N(C)CC(=O)N2CCN(CC)CC2)cc1 | -0.4% | 10.4% | -6.8% | -1.1 | -2.5% | -3.2
Cc1ccc(NC(=O)CCCCCNS(=O)(=O)c2ccc(C)cc2)cc1 | ? | 11.7µM* | ? | -2.4 | 1.5%[2.32 µM] | 3.3
CCCCc1c(-c2ccccc2OC)ncn1C1CCCC1 | nt | nt | nt | nt | -8.9% | nt
CCC(CC)C(=O)N(C)c1c(C)nc2c(OCC(=O)C(C)(C)C)cccn12 | nt | nt | nt | nt | 1.9% | nt
O=C(COc1ccc(Cl)cc1)NCc1nnc(SCC(=O)NC2CCCC2)o1 | ? | 4.15µM* | 1.0% | -2.3 | 18.0% | 7.5
O=C(/C=C/c1ccc(Cl)cc1Cl)Nc1cccc(S(=O)(=O)NC2=NCCC2)c1 | 217.7% | 170.5% | ? | 13.9* | -5.1% | 43.8
COC(=O)c1ccc(COc2ccccc2/C=C(\C#N)C(=O)Nc2ccccc2C)cc1 | 29.3% | 11.4% | 12.3% | -2.5 | 14.8% | 29.2
O=C1CCCCCN1Cc1nnc(SCc2nc3ccccc3s2)n1-c1ccccn1 | 106.6% | 105.7% | -5.4% | 74.3* | 10.1% | 92.3*
Cc1ccc(NCCC(=O)c2ccccc2)cc1Cl | 9.8% | -13.7% | -11.6% | 15.1* | -4.0% | 42.6*
CCC(=O)N(c1nnc(SC(C)C(=O)Nc2ccc(N3CCOCC3)cc2)s1)C1CC1 (configuration not stated) | nt | nt | nt | nt | -1.4% | nt
CCOc1ccc(NC(c2ccccn2)c2oc(CO)cc(=O)c2O)cc1 (configuration not stated) | 192.3% | ? | -6.3% | 45.9* | 15.9% | 81.3*
COc1ccc(CC(N)C(=O)NC2C(CO)OC(n3cnc4c(N(C)C)ncnc43)C2O)cc1 (configuration not stated) | 0.379µM* | 0.338µM* | nt | nt | nt | nt
Cc1ccc(C(CCNC(C)c2cccs2)c2ccco2)cc1 (configuration not stated) | 10.4µM* | ? | -7.4% | 0.5 | 0.0% | -6.1
COc1ccc(C(C)(NC(C)=O)c2nc(-c3cccc(NC(C)=O)c3)cs2)cc1 (configuration not stated) | nt | nt | nt | nt | -14.2% | nt
CCOC(=O)N1CCC(NS(=O)(=O)c2cc(C(=O)OC)n(C)c2)CC1 | 2.9% | 62.7% | -3.4% | -1.8 | -3.2% | 0.9
Cn1c(CSCc2ccccc2Cl)nnc1SCC(=O)Nc1nccs1 | ? | 11.7µM* | -12.3% | -1.5 | 4.8% | -7.2
SMILES | Pf growth 48h | Pf growth 96h | HCV inhibitor | Cycloheximide cs | AMA1-RON2 inh | Shiga toxin inh
CCc1cc2c(=O)c(-c3nc4ccccc4n3C)coc2c(CN2CCCCC2C)c1O (configuration not stated) | ? | ? | ? | -1.3 | -29.9% | -8.6
CN1CCN(CCCNC(=O)c2ccc(/C=C3\Sc4ccccc4N(Cc4ccccc4F)C3=O)cc2)CC1 | ? | -3.9% | 10µM* | 1.8 | -12.0% | -19.4
Cc1ccc2nc(N=C(N)N)nc(C)c2c1 | ? | 20.2% | 7.08µM* | -1.4 | 17.6% | -17.8
Cc1ccc(C(=O)N2CCN(c3ccc([N+](=O)[O-])c(NCc4cccnc4)c3)CC2)cc1 | 8.28µM* | 3.7µM* | 12.6µM* | -5.8 | -27.6% | 13.0
COc1cc([N+](=O)[O-])cc(/C=N/NC(=O)c2ccc(NC(=O)c3ccc(C)cc3)cc2)c1O | 9.0% | 13.4% | 2.51µM* | -3.0 | 17.0% | -5.2
Cc1ccn2cc(-c3ccc(NC(=O)c4ccco4)cc3)nc2c1 | ? | -76.6% | ? | 42.7* | 18.3% | +
CCN1CCN(c2nc3c(C)cccn3c(=O)c2/C=C(\C#N)C(=O)NC)CC1 | 2.5% | -4.5% | 7.0% | -7.2 | 5.1% | 3.3
CC1CN(Cc2ccccc2)c2ccccc2NC1=S (configuration not stated) | ? | ? | -6.7% | 15.7 | -3.4% | 14.7
Nc1c(S(=O)(=O)c2cccc(Cl)c2)c2nc3ccccc3nc2n1/N=C/c1ccc(O)c(O)c1 | 7.38µM* | -15.6% | nt | -1.7 | nt | -9.2
O=S(=O)(Nc1nc2ccccc2nc1N1CCN(c2ccccc2)CC1)c1ccc(F)cc1 | 10.5% | -2.5% | 5.2% | -4.0 | -23.2% | 2.7
COc1ccc(Nc2c3ccccc3nc3ccccc23)cc1 | 4.15µM* | 42.7% | ? | 22.5* | -12.7% | 44.5*
CCc1cccc(NC(=O)CN(C)C2=NS(=O)(=O)c3ccccc32)c1 | ? | 11.7µM* | 9.4% | nt | 6.1% | nt
CCc1ccc(C2CC(c3ccc(C)cc3)Nc3nc(N)nn32)cc1 (configuration not stated) | -4.0% | 10.8% | -2.9% | -5.5 | 7.7% | -11.3
C/C(=N\Nc1ccc(Cl)c(Cl)c1)c1ccc(-n2ccnc2)cc1 | 11.7µM* | 4.65µM* | ? | 10.4 | -15.6% | 20.8
O=C(CN1CCOCC1)NN=Cc1ccc([N+](=O)[O-])o1 | nt | nt | nt | nt | 1.9% | nt

From PubChem BioAssay
